PubChem BioAssay (NCATS)
Results filed as inconclusive are left out. A call without a number means that no potency is given here. Calls of active or inactive are those of the source. Unless noted, the call rests on the fitted dose curve; in most records, active means well fitted curve in the direction sought with a large enough effect; inconclusive means small, poorly fitted or top-dose-only effect, or another doubt; inactive means no such curve, though single readings can be large; an effect the other way counts as inactive or inconclusive.

Key:
[1] = High-throughput drug toxicity screening in the BPDCN cell line Gen2.2 (AID 1224824; call rule not given here;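 further: cells exposed to compounds for 48 h before reading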); conditions: Gen2.2 BPDCN cells; at 45.8 µM (top of the series) unless noted
In short: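 CellTiter-Glo luminescence after 48 h compound exposure of Gen2.2 cells; percent activity set with DMSO as 100% and bortezomib (9.2 uM final) as 0%. Cells seeded at 500 per well, RPMI + 10% FBS, 37 °C.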

[2] = High-throughput drug toxicity screening in the BPDCN cell line Cal-1 (AID 1224825; call rule not given here); conditions: Cal-1 BPDCN cell viability, qHTS; at 45.8 µM (top of the series) unless noted
In short: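 500 Cal-1 cells/well, RPMI + glutamine + 10% FBS (phenol red-free); cpd added by pin tool; 48 h, 37C, 5% CO2; CTG 15 min RT, lumi read. Normalised: DMSO 100%, bortezomib 9.2 uM 0%.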

[3] = qHTS assay for measurement of the activity of small molecule inhibitors on Zika virus induced Caspase-3 activity in human iPSC derived neural progenitor cells (hNPCs) (AID 1224857); further: nearly all actives have a fitted effect of over 65% in size
In short: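 Human iPSC-derived neural progenitor cells pretreated 1 hr with compounds, then infected with Zika virus (2 FFU/cell) for 6 hours at 37 C. Caspase-3/7 measured by Caspase-Glo luminescence; % inhibition calculated from induction scaled to uninfected (0%) and infected (100%) wells.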

[4] = qHTS assay for measurement of the activity of small molecule inhibitors on Zika virus induced Caspase-3 activity in human astrocytoma cells (AID 1224859)
In short: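 SNB-19 astrocytoma cells, 250/well, pretreated 1 h with compounds, then Zika virus at 2 FFU/cell for 6 h at 37 C; Caspase-Glo 3/7 luminescence after 30 min; percent inhibition normalised to uninfected and infected controls.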

[5] = qHTS Screen of the MIPE 4.0 Collection Against Ewings Sarcoma (RDES) (AID 1259252); further: nearly all actives have a fitted effect of over 35% in size; further: potency means the concentration at half of the fitted maximal effect
In short: (§1)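 Cells plated in serum-containing RPMI (5% FBS) and treated with compound dilutions for 48 h. Readout luminescent viability; normalization relied on vehicle (no inhibition) and media-only columns (full inhibition).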

[6] = qHTS Screen of the MIPE 4.0 Collection Against Ewings Sarcoma (TC71) (AID 1259253); further: nearly all actives have a fitted effect of over 40% in size; further: potency means the concentration at half of the fitted maximal effect
In short: as §1

[7] = qHTS Screen of the MIPE 4.0 Collection Against Ewings Sarcoma (EW8) (AID 1259255); further: nearly all actives have a fitted effect of over 35% in size; further: potency means the concentration at half of the fitted maximal effect
In short: as §1

[8] = qHTS Screen of the MIPE 4.0 Collection Against Ewings Sarcoma (TC32) (AID 1259256); further: nearly all actives have a fitted effect of over 45% in size; further: potency means the concentration at half of the fitted maximal effect
In short: as §1

[9] = qHTS assay to identify small molecule inhibitors of chordoma cells - UCH-1 (AID 1259355); further: nearly all actives have a fitted effect of over 55% in size
In short: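 Seed 800 cells per well; incubate overnight at 37 C, 5% CO2. Add test compounds (15 concentrations), then the auranofin–topoisomerase-agent combination. Incubate 48hr, add CellTiter-Glo, wait 30min, read luminescence.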

[10] = qHTS assay to identify small molecule inhibitors of chordoma cells - UCH-2 (AID 1259356)
[11] = qHTS profiling of the MIPE4 collection as inhibitors of Plasmodium falciparum (3D7) proliferation (AID 743344; call rule not given here); conditions: P. falciparum 3D7 in erythrocytes, SYBR Green DNA fluorescence, 72 h; at 28.5 µM (top of the series) unless noted
In short: (§2)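 Erythrocytes infected with P. falciparum (0.3% parasitemia, 2.5% hematocrit) incubated with compounds 72 h at 37 C, 5% CO2. Lysis with saponin/Triton buffer containing SYBR Green I, overnight at room temperature in the dark; DNA fluorescence (485/535 nm) normalised to 0.29 uM artemisinin and DMSO.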

[12] = qHTS profiling of the MIPE4 collection as inhibitors of Plasmodium falciparum (DD2) proliferation (Rep 2) (AID 743346; call rule not given here); conditions: P. falciparum Dd2 in erythrocytes, SYBR Green DNA, 72 h; at 28.5 µM (top of the series) unless noted
In short: as §2

[13] = qHTS profiling for inhibitors of Plasmodium falciparum (3D7) proliferation (AID 743322; call rule not given here;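 further: infected erythrocytes exposed to compound for 72 h before lysis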); conditions: P. falciparum 3D7 proliferation; at 28.7 µM (top of the series)
In short: as §2

[14] = qHTS profiling for inhibitors of Plasmodium falciparum (DD2) proliferation (AID 743323; call rule not given here); conditions: lower = more inhibition; at 28.7 µM (top of the series)
In short: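 Parasite DNA quantified by SYBR Green fluorescence (ex 485, em 535 nm) after saponin/Triton lysis and overnight dark incubation. Cultures: 0.3% parasitemia, 2.5% hematocrit, 72 h, 37 C; data scaled between DMSO and 0.29 uM artemisinin.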

[15] = qHTS profiling for inhibitors of Plasmodium falciparum (HB3) proliferation (AID 743324); conditions: Plasmodium falciparum HB3 blood-stage proliferation; at 28.7 µM (top of the series)
In short: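 P. falciparum HB3 grown in erythrocytes (0.3% parasitemia, 2.5% hematocrit final) with compound for 72 h at 37 C, 5% CO2. Parasite DNA detected by SYBR Green after saponin/triton lysis overnight; normalized to 0.29 uM artemisinin and DMSO.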

[16] = qHTS profiling of the MIPE4 collection as inhibitors of Plasmodium falciparum (HB3) proliferation (AID 743347; call rule not given here); conditions: P. falciparum HB3 in erythrocytes, SYBR Green DNA, 72 h; at 28.5 µM (top of the series) unless noted
In short: as §2

[17] = qHTS profiling of the MIPE4 collection as inhibitors of Plasmodium falciparum (DD2) proliferation (AID 743345; call rule not given here); conditions: P. falciparum Dd2 in erythrocytes, SYBR Green DNA, 72 h; at 28.5 µM (top of the series) unless noted
In short: as §2

| Structure (SMILES) | cell viability, % of control (lower = more cytotoxic) [1] | viability (% of control) [2] | Potency [3] | Potency [4] | Potency [5] | Potency [6] | Potency [7] | Potency [8] | Potency [9] | Potency [10] | parasite growth, % of DMSO control [11] | parasite growth, % of control (lower = inhibition) [12] | remaining parasite growth % (stronger effect = lower value) [13] | activity, percent of control [14] | remaining proliferation (% of control), lower = more inhibition [15] | growth, % of control [16] | parasite growth remaining, % of DMSO control (lower = more inhibition) [17] |
| --- | --- | --- | --- | --- | --- | --- | --- | --- | --- | --- | --- | --- | --- | --- | --- | --- | --- |
| OC(Cn1cncn1)(Cn1cncn1)c1ccc(F)cc1F | 66.2% | 114% | inactive | inactive | inactive | inactive | inactive | inactive | inactive | inactive |  |  |  |  |  |  |  |
| CCC(=O)O[C@]1(C(=O)SCF)[C@H](C)C[C@H]2[C@@H]3C[C@H](F)C4=CC(=O)C=C[C@]4(C)[C@@]3(F)[C@@H](O)C[C@@]21C | 84.3% | 52.2% | inactive | inactive | 16.6 µM (active) | inactive | inactive | inactive | inactive | inactive | 47.5% | 44.9% |  |  |  |  |  |
| O=C(O)c1cn(C2CC2)c2cc(N3CCNCC3)c(F)cc2c1=O | 138% | 103% | inactive | inactive | inactive | inactive | inactive | inactive | inactive | inactive | 75.2% | 67.8% | 95% | 90.7% | 92.1% | 76.4% |  |
| O=S(=O)(O)CCS | 25.9% | 32.1% | inactive | inactive | inactive | inactive | inactive | inactive | inactive | inactive | 87.9% | 78.8% |  |  |  |  | 108% |
| CCCCOc1ccc(CC(=O)NO)cc1 | 37% | 29% | inactive | inactive | 6.62 µM (active) | 7.43 µM (active) | 10.5 µM (active) | 5.26 µM (active) | inactive | inactive | 11.6% | 16.4% |  |  |  | 5.4% |  |
| Cn1c(=O)c2c(ncn2CC(O)CO)n(C)c1=O (stereo not drawn) | 104% | 100% | inactive | inactive | inactive | inactive | inactive | inactive | inactive | inactive | 85.8% | 96.6% |  |  |  | 56.5% | 88.3% |
| CCOC(=O)[C@H](CCc1ccccc1)N[C@H]1CCc2ccccc2N(CC(=O)O)C1=O | 22.7% | 22.3% | inactive | inactive | 23.5 µM (active) | 20.9 µM (active) | 23.5 µM (active) | 23.5 µM (active) | inactive | inactive | 9.1% | 22.6% |  |  |  | 11.1% | 9.11% |
| NCCCC(O)(P(=O)(O)O)P(=O)(O)O | 169% | 97.8% | inactive | inactive | inactive | inactive | inactive | inactive | inactive | inactive | 96% | 114% |  |  |  |  | 107% |
| C[C@@H](CN1CC(=O)NC(=O)C1)N1CC(=O)NC(=O)C1 | 147% | 14.7% | inactive | inactive | inactive | inactive | 18.7 µM (active) | inactive | inactive | inactive | 74.5% | 105% |  |  |  | 65.5% | 88.1% |
| NC(=O)N1c2ccccc2CC(=O)c2ccccc21 | 104% | 112% | inactive | inactive | inactive | inactive | inactive | inactive | inactive | inactive | 92.2% | 187% |  |  |  | 102% | 96.7% |
| O=C(O)c1cc(=O)[nH]c(=O)[nH]1 | 184% | 128% | inactive | inactive | inactive | inactive | inactive | inactive | inactive | inactive | 101% | 89% |  |  |  | 107% | 144% |
| CC(N)C12CC3CC(CC(C3)C1)C2 (stereo not drawn) | 175% | 105% | inactive | inactive | inactive | inactive | inactive | inactive | inactive | inactive | 76.2% | 32.1% |  |  |  | 96.9% |  |
| CC(C)OC(=O)C(C(=O)OC(C)C)=C1SC=CS1 | 159% | 94.2% | inactive | inactive | inactive | inactive | inactive | inactive | inactive | inactive | 89% | 72.6% |  |  |  | 91.6% | 117% |
| COc1ccccc1OCC(O)COC(N)=O (stereo not drawn) | 109% | 124% | inactive | inactive | inactive | inactive | inactive | inactive | inactive | inactive | 94.6% | 142% |  |  |  |  |  |
| NS(=O)(=O)c1cc2c(cc1Cl)NC(C(Cl)Cl)NS2(=O)=O (stereo not drawn) | 43.4% | 94.1% | inactive | inactive | inactive | inactive | inactive | inactive | inactive | inactive | 84.2% | 65% |  |  |  | 60.5% | 86.3% |
| Cc1cccc(N(C)C(=S)Oc2ccc3ccccc3c2)c1 | 227% | 79.3% | inactive | inactive | inactive | inactive | inactive | inactive | inactive | inactive | 51.5% | 51.6% |  |  |  | 50.4% | 84.1% |
| COc1cnc(NS(=O)(=O)c2ccc(N)cc2)nc1 | 32.7% | 21.6% | inactive | inactive | inactive | inactive | inactive | inactive | inactive | inactive | 87.5% | 79.9% |  |  |  | 58.8% | 95.4% |
